In PubChem BioAssay (NCATS):
Inconclusive results are not listed. Activity calls are given as the source filed them. Calls come from the whole dose curve; as a rule, active = well fitted curve in the direction sought with a large enough effect; inconclusive = small, poorly fitted or top-dose-only effect, or another doubt; inactive = no such curve, though single readings can be large; an effect the other way counts as inactive or inconclusive.

What was measured:
[1] = Cell Viability - H-4-II-E (AID 543);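 note: cells exposed to compound for 40 hours; % is set by controls: 0 for no effect and ±100 for the full control effect; nearly all actives have a fitted effect of over 35% in size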
How it was run: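 CellTiter-Glo luminescence (intracellular ATP) measured after 40 h compound exposure at 37 °C in H-4-II-E rat hepatoma cells seeded at 1500/well. Values are AC50s fitted with the standard Hill equation.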

[2] = Cell Viability - SH-SY5Y (AID 544); conditions: SH-SY5Y neuroblastoma cell viability; viability change, negative = cytotoxic: at 92.2 µM (top of the series);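 note: cells exposed to compound for 40 hours; nearly all actives have a fitted effect of over 55% in size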
How it was run: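 Cytotoxicity measured via ATP-dependent luciferase luminescence (CellTiter-Glo) following 40 h, 37 °C exposure of 1500 SH-SY5Y cells per well. Concentration-response data were fitted with the standard Hill equation to give AC50.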

[3] = Cell Viability - Renal Proximal Tubule (AID 545);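 note: cells exposed to compound for 40 hours; nearly all actives have a fitted effect of over 40% in size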
How it was run: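 Luminescent ATP signal (CellTiter-Glo) served as the viability read-out after 40 hr compound exposure of freshly isolated rat proximal tubule cells at 37 °C. Concentration-dependent ATP loss was fitted with the Hill equation to give AC50.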

[4] = Cell Viability - Mesenchymal (AID 546);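 note: cells exposed to compound for 40 hours before reading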
How it was run: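 In this qHTS cytotoxicity format, glomerulus-derived human mesenchymal kidney cells received compound for 40 hr, then luciferase-based ATP quantitation. Concentration-response data were fitted with the Hill equation.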

[5] = Cellular Toxicity (caspase-3) HepG2 (AID 654);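 note: cells exposed to compound for 16 hours before reading; 0% = DMSO alone and 100% = caspase signal from 100 µM tamoxifen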
How it was run: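 Caspase 3/7 activation is measured as a luminescence increase (aminoluciferin substrate) after 16 h compound exposure of human hepatocarcinoma HepG2 cells. AC50 values are Hill fits, scaled between DMSO baseline and 100 uM tamoxifen stimulation.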

[6] = Cellular Toxicity (caspase-3) Jurkat (AID 655); conditions: Jurkat caspase-3 activation, luminescence; caspase-3 activation: at 92.2 µM (top of the series), DMSO = 0%, tamoxifen = 100%;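 note: cells exposed to compound for 16 h at 37 °C before reading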
How it was run: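 5000 Jurkat cells/well; compound 16 hr, 37 °C; Caspase-Glo 3/7 added, 20 min RT; luminescence read. Norm: DMSO = 0%, tamoxifen 100 uM = 100%. AC50, Hill model.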

[7] = Cellular Toxicity (caspase-3) HUV-EC-C (AID 656)
How it was run: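 qHTS; HUV-EC-C, 1000 cells/well; 5 hr settle, 16 hr cmpd, 37°C; Caspase-Glo 3/7, 20 min RT; luminescence. Norm: DMSO = 0%, tamoxifen 100 uM = 100%. Hill-fit AC50.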

[8] = Cellular Toxicity (caspase-3) SHSY5Y (AID 657);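 note: cells exposed to compound for 16 hours at 37 °C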
How it was run: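 qHTS, SH-SY5Y, 1500 cells/well, 5 h pre-incubation 37 °C; compound 16 h 37 °C; Caspase-Glo 3/7 1 h RT; luminescence. Norm.: DMSO = 0, 10 uM staurosporine = 100%. Hill fit → AC50.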

[9] = Cellular Toxicity (caspase-3) BJ (AID 658);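 note: cells exposed to compound for 16 hours; 0% = DMSO basal and 100% = 10 µM staurosporine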
How it was run: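 Plated BJ cells (1000/well) rested 5 hr, received compound for 16 hr at 37 °C, then Caspase-Glo 3/7 reagent for 1 hr at room temperature before luminescence reading.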

[10] = Cellular Toxicity (caspase-3) MRC-5 (AID 659);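 note: 0% = DMSO basal and 100% = 10 µM staurosporine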
How it was run: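 Apoptosis readout in MRC-5 cells: luciferase light generated after caspase 3/7 cleaves a peptide-aminoluciferin substrate, measured post 16 hr compound incubation at 37 °C.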

O=C1OC(=O)c2c(Cl)c(Cl)c(Cl)c(Cl)c21
inactive: Potency [1] | Potency [2] | Potency [3] | Potency [4] | Potency [5] | caspase-3 activation [6] 0.457% | outcome [7] | outcome [8] | outcome [9] | outcome [10]

COC(=O)CC#N
inactive: Potency [1] | Potency [2] | Potency [3] | Potency [4] | Potency [5] | caspase-3 activation [6] 1.32% | outcome [7] | outcome [9] | outcome [10]

C=Cc1ccccc1C=C
inactive: Potency [1] | Potency [2] | Potency [3] | Potency [4] | Potency [5] | outcome [7] | outcome [8] | outcome [9] | outcome [10]

CC(=O)c1cccc([N+](=O)[O-])c1
inactive: Potency [1] | Potency [2] | Potency [3] | Potency [4] | Potency [5] | caspase-3 activation [6] -0.656% | outcome [7] | outcome [8] | outcome [9] | outcome [10]

O=[N+]([O-])c1cc(C(F)(F)F)ccc1Cl
inactive: Potency [1] | Potency [2] | Potency [3] | Potency [4] | Potency [5] | caspase-3 activation [6] 0.364% | outcome [7] | outcome [9] | outcome [10]

CCOC(C)(C)C
inactive: Potency [1] | Potency [2] | Potency [3] | Potency [4] | Potency [5] | caspase-3 activation [6] -1.17% | outcome [7] | outcome [8] | outcome [9] | outcome [10]

Cc1cccc([N+](=O)[O-])c1C(=O)O
inactive: Potency [1] | Potency [2] | Potency [3] | Potency [4] | Potency [5] | caspase-3 activation [6] 0.48% | outcome [7] | outcome [9] | outcome [10]

OCCO
inactive: Potency [1] | Potency [2] | Potency [3] | Potency [4] | Potency [5] | outcome [7] | outcome [8] | outcome [9] | outcome [10]

NC(=O)c1ccccc1[N+](=O)[O-]
inactive: Potency [1] | Potency [2] | Potency [3] | Potency [4] | Potency [5] | caspase-3 activation [6] -0.0168% | outcome [7] | outcome [9] | outcome [10]

NC=O
inactive: Potency [1] | Potency [2] | Potency [3] | Potency [4] | Potency [5] | caspase-3 activation [6] 2.21% | outcome [7] | outcome [9] | outcome [10]

C=CCCCCCCC=C
inactive: Potency [1] | Potency [2] | Potency [3] | Potency [4] | Potency [5] | caspase-3 activation [6] 2.57% | outcome [7] | outcome [9] | outcome [10]

CCC(C)=O
inactive: Potency [1] | Potency [2] | Potency [3] | Potency [4] | Potency [5] | outcome [7] | outcome [8] | outcome [9] | outcome [10]

Cc1ccc(CO)cc1
inactive: Potency [1] | Potency [2] | Potency [3] | Potency [4] | Potency [5] | caspase-3 activation [6] 2.2% | outcome [7] | outcome [8] | outcome [9] | outcome [10]

C[C@@H]1CC2(OC3C[C@@]4(C)C5=CC[C@H]6C(C)(C)C(O[C@@H]7OC[C@@H](O)[C@H](O)[C@H]7O)CC[C@@]67C[C@@]57CC[C@]4(C)C31)OC(O)C1(C)OC21 (stereo not given in full)
inactive: Potency [1] | Potency [2] | Potency [3] | Potency [4] | Potency [5] | caspase-3 activation [6] 2.56% | outcome [7] | outcome [9] | outcome [10]

NC(N)=S
inactive: Potency [1] | Potency [2] | Potency [3] | Potency [4] | Potency [5] | caspase-3 activation [6] 0.321% | outcome [7] | outcome [8] | outcome [9] | outcome [10]

ON=C1CCCCC1
inactive: Potency [1] | Potency [2] | Potency [3] | Potency [4] | Potency [5] | caspase-3 activation [6] -0.266% | outcome [7] | outcome [8] | outcome [9] | outcome [10]

Cc1cc(C(=O)O)ccc1[N+](=O)[O-]
inactive: Potency [1] | Potency [2] | Potency [3] | Potency [4] | Potency [5] | caspase-3 activation [6] -1.06% | outcome [7] | outcome [9] | outcome [10]

CC(C)CO
inactive: Potency [1] | Potency [2] | Potency [3] | Potency [4] | Potency [5] | caspase-3 activation [6] -0.38% | outcome [7] | outcome [9] | outcome [10]

C=CC(=O)OCCCC
inactive: Potency [1] | Potency [2] | Potency [3] | Potency [4] | Potency [5] | caspase-3 activation [6] 0.501% | outcome [7] | outcome [9] | outcome [10]

CCC1CO1 (stereo not given)
inactive: Potency [1] | Potency [2] | Potency [3] | Potency [4] | Potency [5] | caspase-3 activation [6] 1.29% | outcome [7] | outcome [8] | outcome [9] | outcome [10]

COc1ccccc1[N+](=O)[O-]
inactive: Potency [1] | Potency [2] | Potency [3] | Potency [4] | Potency [5] | caspase-3 activation [6] 10.8% | outcome [7] | outcome [9] | outcome [10]

CCCCC=O
inactive: Potency [1] | Potency [2] | Potency [3] | Potency [4] | Potency [5] | caspase-3 activation [6] -1.47% | outcome [7] | outcome [9] | outcome [10]

O=C(O)c1ccccc1[N+](=O)[O-]
inactive: Potency [1] | Potency [2] | Potency [3] | Potency [4] | Potency [5] | outcome [7] | outcome [8] | outcome [9] | outcome [10]

CC(C)(C)c1ccc(OCC2CO2)cc1 (stereo not given)
inactive: Potency [1] | Potency [2] | Potency [3] | Potency [4] | Potency [5] | caspase-3 activation [6] 15.6% | outcome [7] | outcome [9] | outcome [10]

NCCCCCCN
inactive: Potency [1] | Potency [2] | Potency [3] | Potency [4] | Potency [5] | caspase-3 activation [6] -1.28% | outcome [7] | outcome [9] | outcome [10]

Cc1ccc(Cl)cc1
inactive: Potency [1] | Potency [2] | Potency [3] | Potency [4] | Potency [5] | caspase-3 activation [6] 1.47% | outcome [7] | outcome [9] | outcome [10]

Cc1cccc(C)c1[N+](=O)[O-]
inactive: Potency [1] | Potency [2] | Potency [3] | Potency [4] | Potency [5] | outcome [7] | outcome [8] | outcome [9] | outcome [10]

c1ccc(Nc2ccccc2)cc1
inactive: Potency [1] | Potency [2] | Potency [3] | Potency [4] | Potency [5] | caspase-3 activation [6] 1.36% | outcome [7] | outcome [8] | outcome [9] | outcome [10]
